In the OligoGym collection one finds sensor-assay potency score (higher = more potent) data, which are given here for 38 sequences.
Further: reference of the scale not given here.

The first assay deals with CD40. The assay is described as follows: pooled miR-30 sensor sort-seq; sequence = guide strand. Conditions: shRNA.
Consider TTCCGTTTCAGTGAACTCTGTG, for which the sensor-assay potency score (higher = more potent) was 0.749.
Still for that read-out and setting: as for TCCGTTTCAGTGAACTCTGTGC, the figure is -0.4; as for TGTAGCAATCTGCTTGACCCCA, -0.6.
The same measure, in the same setting: as for TCACTCACCAGTTTCTGTCCTG, the figure is 0.175.
Turning to ATTAGGTACTGTTTTTCTCTGC, the sensor-assay potency score (higher = more potent) is -0.104.
The same measure, in the same setting: the result for TATTAGGTACTGTTTTTCTCTG reads -0.885.
TACAGTGCCAGCCTTCTTCACA gave a sensor-assay potency score (higher = more potent) of -1.17.
Same read-out and setting: as for TTTGATAAAGACCAGCACCAAG, the figure is -1.36; as for TTTTCTCTGCATGCAGTGGGTG, -0.932; as for TCTCCTGCACTGGAGCAGCAGT, -1.54.
For TTCTGAGGTGCCCTTCTGCTGG, the sensor-assay potency score (higher = more potent) is -1.42.
The same measure, in the same setting: the result for TGGTTCTGGATGGACAGCGGTC reads -1.56; that for ACAAAGAACAGCACTGACTGTT, 0.0373.
As to TTGGCATCCATGTAAAGTCTCC, the sensor-assay potency score (higher = more potent) is -0.501.
The sequence TTGGTCTCACAGCTTGTCCAAG returned a sensor-assay potency score (higher = more potent) of -1.27.
Still for that read-out and setting: as for TGACTGTTTATTAGGTACTGTT, the figure is -0.925; as for TATTGGTTGGCTTCTTGGCCAC, -0.723; as for TTCTTCACAGGTGCAGATGGTG, -0.762.
Sequence AAGAACAGCACTGACTGTTTAT showed a sensor-assay potency score (higher = more potent) of -1.08.
On the same count and under the same terms, the result for TTTTTCTCTGCATGCAGTGGGT reads -0.914.
In turn, AACCCCTGTAGCAATCTGCTTG showed a sensor-assay potency score (higher = more potent) of -0.675.
Sequence TTTCAGTGAACTCTGTGCAGTC had a sensor-assay potency score (higher = more potent) of 0.172.
As for TAGCAATCTGCTTGACCCCAAA, the sensor-assay potency score (higher = more potent) was -1.28.

The target in the next assay is CD48. The assay is described as above. Conditions: shRNA.
Consider TATACAGTCTCTGTCCTGGTGA, for which the sensor-assay potency score (higher = more potent) is -0.4.
The sequence TTGGCAAGTATAACACCTGGAG displayed a sensor-assay potency score (higher = more potent) of -0.157.
As for TTCTTGCTCATTCCCAGTCTTT, the sensor-assay potency score (higher = more potent) is -1.11.
TTCAGAGTCACGTTGCTGCCGG: the sensor-assay potency score (higher = more potent) was -0.426.
The same measure, in the same setting: the result for TTGTTTGTAGTTCTCAGGCAGG reads -0.932; that for TGAGGATCAAGTCTGACCCTGC, 0.0902.
TTGGATTCAAAGTACTTAGATT had a sensor-assay potency score (higher = more potent) of -1.05.
TACAGGGTCAAGCACTTGCAGC registered a sensor-assay potency score (higher = more potent) of -1.55.
In turn, TAATGTTGTCACAATTTTGGGT displayed a sensor-assay potency score (higher = more potent) of 0.114.
Regarding TACTAGAAAACAACAAAGGGAT, the sensor-assay potency score (higher = more potent) was -0.0806.
As for TTCTATCTTCTCAATTTTGATG, the sensor-assay potency score (higher = more potent) was -0.753.
ATGTGTATCTCTATATCTCTGT displayed a sensor-assay potency score (higher = more potent) of -0.19.
Turning to TTCTACAATCTTCTGGTCGAAA, the sensor-assay potency score (higher = more potent) was -0.694.
For the sequence TCCCATTCTACAATCTTCTGGT, the sensor-assay potency score (higher = more potent) is -0.143.
Sequence TTGCTGCTCACAGAATTGCTGA had a sensor-assay potency score (higher = more potent) of -0.332.
